The record followed here is paper PMC7862700, “An all-to-all approach to the identification of sequence-specific readers for epigenetic DNA modifications on cytosine”.

Test in all cases: DAPPL (digital affinity profiling via proximity ligation, sequencing); 10 mM Tris-HCl pH 7.5, 50 mM NaCl, 1 mM DTT, 4% glycerol, room temperature, 30 min; GST-TFs on glutathione beads, 16-mer random dsDNA library, 0.1% formaldehyde crosslink after washing; high values mean tight binding
What all share (conditions): protein: recombinant; tags: N-terminal GST; dsDNA, one strand shown

The target of one test is T1, FLI1 (Homo sapiens, UniProt Q01543 1-452).
T1 sequence: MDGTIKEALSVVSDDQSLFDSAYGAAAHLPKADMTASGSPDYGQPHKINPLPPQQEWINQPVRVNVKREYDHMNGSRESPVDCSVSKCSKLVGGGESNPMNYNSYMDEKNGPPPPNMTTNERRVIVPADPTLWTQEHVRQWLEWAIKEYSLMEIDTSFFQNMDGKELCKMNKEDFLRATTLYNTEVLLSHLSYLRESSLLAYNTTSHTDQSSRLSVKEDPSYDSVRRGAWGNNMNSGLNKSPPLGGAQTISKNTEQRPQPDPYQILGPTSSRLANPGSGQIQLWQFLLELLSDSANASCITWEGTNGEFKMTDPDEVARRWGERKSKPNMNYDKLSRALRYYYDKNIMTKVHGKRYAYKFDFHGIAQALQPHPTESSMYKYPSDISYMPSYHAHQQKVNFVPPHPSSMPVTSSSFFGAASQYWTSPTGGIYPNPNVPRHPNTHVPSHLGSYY
The method in brief: (§1)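 Beads coated with glutathione captured GST-fused human transcription factors that had been expressed in yeast, and the factors were then given DNA barcodes and pooled with a tag-only sample. The pools were incubated with 200 nmole of a random double-stranded 16-mer DNA library in Tris/NaCl/DTT/glycerol buffer for 30 min at room temperature, washed, crosslinked with 0.1% formaldehyde and proximity-ligated with BsaI/T4 ligase at 37 °C for 1 h. PCR amplification and Illumina NextSeq500 sequencing came last. Binding signal is each hexamer's read frequency for a factor divided by its frequency for the tag-only sample.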

In a further test the target is T2, ELK1 (Homo sapiens, UniProt P19419 1-428).
T2 sequence: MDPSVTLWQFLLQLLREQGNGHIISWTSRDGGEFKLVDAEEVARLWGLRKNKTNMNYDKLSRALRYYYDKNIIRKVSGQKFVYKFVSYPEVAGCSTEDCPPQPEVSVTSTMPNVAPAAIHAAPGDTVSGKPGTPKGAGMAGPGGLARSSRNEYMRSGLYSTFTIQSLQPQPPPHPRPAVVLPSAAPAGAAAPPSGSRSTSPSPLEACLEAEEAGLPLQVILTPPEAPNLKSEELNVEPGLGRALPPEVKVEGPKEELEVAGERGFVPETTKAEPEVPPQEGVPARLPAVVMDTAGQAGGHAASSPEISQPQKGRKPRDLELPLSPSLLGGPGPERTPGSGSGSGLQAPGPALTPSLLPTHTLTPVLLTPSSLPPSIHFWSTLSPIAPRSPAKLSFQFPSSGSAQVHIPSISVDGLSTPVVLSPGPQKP
The gist of the method: as §1

The next test has as its target T3, GABPA (Homo sapiens, UniProt Q06546 1-454).
T3 sequence: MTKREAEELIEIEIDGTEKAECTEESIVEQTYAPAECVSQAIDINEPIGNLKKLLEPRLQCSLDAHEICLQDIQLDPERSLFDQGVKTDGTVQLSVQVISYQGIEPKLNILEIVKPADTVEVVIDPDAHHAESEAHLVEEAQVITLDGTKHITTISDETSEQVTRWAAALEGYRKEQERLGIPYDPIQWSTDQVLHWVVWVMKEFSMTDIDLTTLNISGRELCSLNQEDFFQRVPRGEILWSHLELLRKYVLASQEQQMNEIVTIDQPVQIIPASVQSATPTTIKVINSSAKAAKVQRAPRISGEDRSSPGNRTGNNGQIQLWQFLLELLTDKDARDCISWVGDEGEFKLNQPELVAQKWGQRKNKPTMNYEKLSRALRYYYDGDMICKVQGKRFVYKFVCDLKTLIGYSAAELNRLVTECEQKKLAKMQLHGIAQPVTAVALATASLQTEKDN
The gist of the method: as §1

In a further test the target is T4, ERG (Homo sapiens, UniProt P11308 1-479).
T4 sequence: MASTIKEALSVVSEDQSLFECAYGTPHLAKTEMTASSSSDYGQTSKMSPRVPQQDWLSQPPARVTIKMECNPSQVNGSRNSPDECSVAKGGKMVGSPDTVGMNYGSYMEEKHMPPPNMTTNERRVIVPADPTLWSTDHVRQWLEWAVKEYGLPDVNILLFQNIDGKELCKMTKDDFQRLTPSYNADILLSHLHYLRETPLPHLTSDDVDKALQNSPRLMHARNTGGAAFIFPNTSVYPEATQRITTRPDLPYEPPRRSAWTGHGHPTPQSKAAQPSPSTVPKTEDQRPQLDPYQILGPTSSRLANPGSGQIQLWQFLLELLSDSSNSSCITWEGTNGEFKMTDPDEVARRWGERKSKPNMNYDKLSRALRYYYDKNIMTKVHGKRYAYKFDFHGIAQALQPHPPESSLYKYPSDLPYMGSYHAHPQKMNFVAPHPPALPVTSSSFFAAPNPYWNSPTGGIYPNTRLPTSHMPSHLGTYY
The method in brief:
as §1

The target of a further test is ELF1 (Homo sapiens, UniProt P32519 1-619). The method in brief:
as §1

A further test addresses T5, EHF (Homo sapiens, UniProt Q9NZC4 1-300).
T5 sequence: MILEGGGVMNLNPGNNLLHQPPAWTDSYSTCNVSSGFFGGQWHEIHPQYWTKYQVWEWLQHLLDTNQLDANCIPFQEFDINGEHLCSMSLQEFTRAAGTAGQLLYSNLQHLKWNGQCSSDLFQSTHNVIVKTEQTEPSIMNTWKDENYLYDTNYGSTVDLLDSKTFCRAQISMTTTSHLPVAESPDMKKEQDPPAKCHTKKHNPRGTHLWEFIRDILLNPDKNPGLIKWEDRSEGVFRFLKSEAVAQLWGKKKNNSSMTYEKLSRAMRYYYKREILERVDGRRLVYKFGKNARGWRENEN
The method in brief:
as §1

A further test deals with SPI1 (Homo sapiens, UniProt P17947 1-270). The method in brief: as §1
Another test has as its target SPIB (Homo sapiens, UniProt Q01892 1-262). The method in brief: as §1
The target in another test is T6, ELK3 (Homo sapiens, UniProt P41970 1-407).
T6 sequence: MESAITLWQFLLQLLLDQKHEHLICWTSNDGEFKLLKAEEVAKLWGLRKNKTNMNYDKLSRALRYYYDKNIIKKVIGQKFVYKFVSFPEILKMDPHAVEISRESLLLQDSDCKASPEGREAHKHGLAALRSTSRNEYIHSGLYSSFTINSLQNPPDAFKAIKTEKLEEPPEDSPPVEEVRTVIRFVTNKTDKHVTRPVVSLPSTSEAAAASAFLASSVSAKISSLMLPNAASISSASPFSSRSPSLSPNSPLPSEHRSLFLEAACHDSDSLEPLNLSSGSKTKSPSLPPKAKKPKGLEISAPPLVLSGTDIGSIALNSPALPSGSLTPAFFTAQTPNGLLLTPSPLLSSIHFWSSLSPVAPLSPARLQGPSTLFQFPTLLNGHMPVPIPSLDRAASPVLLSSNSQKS
The method in brief:
as §1

The target of the next test is T7, FEV (Homo sapiens, UniProt Q99581 1-238).
T7 sequence: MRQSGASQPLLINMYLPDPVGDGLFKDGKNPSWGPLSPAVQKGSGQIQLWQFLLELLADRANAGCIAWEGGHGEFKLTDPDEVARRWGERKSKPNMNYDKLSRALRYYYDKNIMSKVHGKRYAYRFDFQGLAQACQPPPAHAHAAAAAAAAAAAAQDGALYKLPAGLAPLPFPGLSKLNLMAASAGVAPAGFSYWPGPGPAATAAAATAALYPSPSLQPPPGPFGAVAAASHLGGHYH
The gist of the method:
as §1

The target of a further test is ETV5 (Homo sapiens, UniProt P41161 1-510). The method in brief:
as §1

Another test deals with ELF4 (Homo sapiens, UniProt Q99607 1-663). The gist of the method: as §1
Another test deals with ETV1 (Homo sapiens, UniProt P50549 1-477). The gist of the method: as §1
The next test deals with T8, ERF (Homo sapiens, UniProt P50548 1-548).
T8 sequence: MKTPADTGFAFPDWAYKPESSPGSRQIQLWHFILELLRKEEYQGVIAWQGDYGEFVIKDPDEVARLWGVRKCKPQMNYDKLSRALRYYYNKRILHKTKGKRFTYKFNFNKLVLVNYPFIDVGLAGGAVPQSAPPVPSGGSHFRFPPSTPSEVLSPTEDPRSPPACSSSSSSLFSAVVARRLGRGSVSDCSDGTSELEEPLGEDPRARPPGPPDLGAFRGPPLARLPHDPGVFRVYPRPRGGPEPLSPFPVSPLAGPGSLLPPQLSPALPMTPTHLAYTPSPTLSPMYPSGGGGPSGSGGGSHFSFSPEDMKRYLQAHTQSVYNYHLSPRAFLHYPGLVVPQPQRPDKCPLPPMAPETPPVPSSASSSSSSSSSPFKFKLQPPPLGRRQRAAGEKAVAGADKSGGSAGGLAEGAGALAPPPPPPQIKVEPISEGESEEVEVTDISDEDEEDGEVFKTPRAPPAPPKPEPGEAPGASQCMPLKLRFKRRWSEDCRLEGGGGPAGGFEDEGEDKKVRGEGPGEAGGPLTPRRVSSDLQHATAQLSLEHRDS
The method in brief:
as §1

Another test addresses T9, ETV3L (Homo sapiens, UniProt Q6ZN32 1-361).
T9 sequence: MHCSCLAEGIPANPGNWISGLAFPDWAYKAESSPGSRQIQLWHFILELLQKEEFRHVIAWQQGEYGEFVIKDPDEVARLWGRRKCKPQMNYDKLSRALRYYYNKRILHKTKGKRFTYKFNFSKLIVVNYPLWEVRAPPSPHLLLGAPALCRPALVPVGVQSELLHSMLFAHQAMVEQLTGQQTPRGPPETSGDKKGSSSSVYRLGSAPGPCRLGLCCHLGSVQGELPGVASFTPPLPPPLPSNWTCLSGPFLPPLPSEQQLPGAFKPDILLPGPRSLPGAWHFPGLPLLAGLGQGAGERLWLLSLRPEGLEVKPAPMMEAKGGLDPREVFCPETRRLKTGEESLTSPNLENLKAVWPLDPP
The method in brief: as §1

In another test the target is T10, ETS2 (Homo sapiens, UniProt P15036 1-469).
T10 sequence: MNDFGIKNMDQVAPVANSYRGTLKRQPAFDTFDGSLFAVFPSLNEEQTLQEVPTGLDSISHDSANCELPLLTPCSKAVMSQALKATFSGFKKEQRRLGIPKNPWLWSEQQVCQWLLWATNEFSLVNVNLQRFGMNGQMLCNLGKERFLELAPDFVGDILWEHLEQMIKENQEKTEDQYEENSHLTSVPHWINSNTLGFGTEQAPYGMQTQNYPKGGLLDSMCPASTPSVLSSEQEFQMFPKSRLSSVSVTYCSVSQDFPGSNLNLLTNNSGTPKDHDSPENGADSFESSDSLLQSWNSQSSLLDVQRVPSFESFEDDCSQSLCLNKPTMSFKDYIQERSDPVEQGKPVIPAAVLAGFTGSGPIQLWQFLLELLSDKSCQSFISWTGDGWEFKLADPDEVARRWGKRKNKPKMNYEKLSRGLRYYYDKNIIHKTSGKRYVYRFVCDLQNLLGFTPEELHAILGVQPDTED
The method in brief: as §1

The next test concerns the target T11, ELF5 (Homo sapiens, UniProt Q9UKW6-2 1-255).
T11 sequence: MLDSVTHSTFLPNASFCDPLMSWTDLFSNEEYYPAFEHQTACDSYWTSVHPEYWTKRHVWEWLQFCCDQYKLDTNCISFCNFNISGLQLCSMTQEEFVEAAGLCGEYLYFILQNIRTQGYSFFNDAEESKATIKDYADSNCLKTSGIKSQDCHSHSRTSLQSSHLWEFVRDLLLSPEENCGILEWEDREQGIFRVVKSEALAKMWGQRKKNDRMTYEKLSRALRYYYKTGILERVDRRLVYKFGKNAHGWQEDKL
The method in brief: as §1

A further test deals with T12, ETV3 (Homo sapiens, UniProt P41162-2 1-143).
T12 sequence: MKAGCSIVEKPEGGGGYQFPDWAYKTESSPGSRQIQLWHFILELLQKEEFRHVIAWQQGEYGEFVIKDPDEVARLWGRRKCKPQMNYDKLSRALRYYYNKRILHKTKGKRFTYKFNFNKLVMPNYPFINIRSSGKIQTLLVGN
The method in brief: as §1

The target of a further test is ETV6 (Homo sapiens, UniProt P41212 1-452). The gist of the method:
as §1

Sequence of SPIB (Q01892 whole entry): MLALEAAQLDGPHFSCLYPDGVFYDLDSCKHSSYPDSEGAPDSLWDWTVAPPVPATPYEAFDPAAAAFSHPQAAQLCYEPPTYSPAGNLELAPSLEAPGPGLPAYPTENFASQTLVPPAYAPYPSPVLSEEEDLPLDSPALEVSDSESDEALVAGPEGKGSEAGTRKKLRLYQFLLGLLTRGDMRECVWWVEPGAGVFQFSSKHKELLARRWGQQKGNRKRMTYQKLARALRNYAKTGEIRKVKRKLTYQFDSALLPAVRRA
Sequence of ELF4 (Q99607 whole entry): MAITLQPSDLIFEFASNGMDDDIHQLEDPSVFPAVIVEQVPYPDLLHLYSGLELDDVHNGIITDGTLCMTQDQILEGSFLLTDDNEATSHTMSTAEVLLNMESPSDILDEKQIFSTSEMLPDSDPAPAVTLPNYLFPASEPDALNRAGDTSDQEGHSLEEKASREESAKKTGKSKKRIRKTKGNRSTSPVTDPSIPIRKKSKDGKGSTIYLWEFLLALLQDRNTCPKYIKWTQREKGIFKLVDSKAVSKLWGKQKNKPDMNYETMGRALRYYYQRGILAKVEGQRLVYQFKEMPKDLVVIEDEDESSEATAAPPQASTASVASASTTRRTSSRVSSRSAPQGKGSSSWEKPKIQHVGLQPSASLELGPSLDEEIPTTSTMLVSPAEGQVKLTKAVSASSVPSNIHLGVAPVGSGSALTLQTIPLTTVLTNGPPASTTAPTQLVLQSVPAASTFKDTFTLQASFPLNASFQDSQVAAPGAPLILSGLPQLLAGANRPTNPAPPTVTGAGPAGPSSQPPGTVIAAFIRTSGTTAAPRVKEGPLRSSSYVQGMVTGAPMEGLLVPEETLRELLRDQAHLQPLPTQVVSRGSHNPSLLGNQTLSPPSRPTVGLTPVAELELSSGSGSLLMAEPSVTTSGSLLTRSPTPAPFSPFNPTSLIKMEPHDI
Sequence of ELF1 (P32519 whole entry): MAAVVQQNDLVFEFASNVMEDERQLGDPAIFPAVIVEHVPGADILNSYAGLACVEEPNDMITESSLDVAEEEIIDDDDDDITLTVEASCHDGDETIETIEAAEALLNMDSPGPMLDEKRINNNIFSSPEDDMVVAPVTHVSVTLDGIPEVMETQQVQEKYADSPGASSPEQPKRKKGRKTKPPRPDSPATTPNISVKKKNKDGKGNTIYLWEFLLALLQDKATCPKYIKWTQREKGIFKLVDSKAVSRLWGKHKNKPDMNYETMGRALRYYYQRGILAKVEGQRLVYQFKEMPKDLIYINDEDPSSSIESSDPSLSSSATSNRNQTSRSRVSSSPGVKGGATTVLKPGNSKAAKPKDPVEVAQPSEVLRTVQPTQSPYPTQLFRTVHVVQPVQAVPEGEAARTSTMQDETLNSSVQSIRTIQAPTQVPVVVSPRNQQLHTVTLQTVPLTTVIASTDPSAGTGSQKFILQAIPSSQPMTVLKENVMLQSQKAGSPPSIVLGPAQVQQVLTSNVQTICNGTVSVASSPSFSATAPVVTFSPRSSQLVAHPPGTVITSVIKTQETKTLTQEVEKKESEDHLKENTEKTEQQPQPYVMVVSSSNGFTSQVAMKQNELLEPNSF
Sequence of ETV1 (P50549 whole entry): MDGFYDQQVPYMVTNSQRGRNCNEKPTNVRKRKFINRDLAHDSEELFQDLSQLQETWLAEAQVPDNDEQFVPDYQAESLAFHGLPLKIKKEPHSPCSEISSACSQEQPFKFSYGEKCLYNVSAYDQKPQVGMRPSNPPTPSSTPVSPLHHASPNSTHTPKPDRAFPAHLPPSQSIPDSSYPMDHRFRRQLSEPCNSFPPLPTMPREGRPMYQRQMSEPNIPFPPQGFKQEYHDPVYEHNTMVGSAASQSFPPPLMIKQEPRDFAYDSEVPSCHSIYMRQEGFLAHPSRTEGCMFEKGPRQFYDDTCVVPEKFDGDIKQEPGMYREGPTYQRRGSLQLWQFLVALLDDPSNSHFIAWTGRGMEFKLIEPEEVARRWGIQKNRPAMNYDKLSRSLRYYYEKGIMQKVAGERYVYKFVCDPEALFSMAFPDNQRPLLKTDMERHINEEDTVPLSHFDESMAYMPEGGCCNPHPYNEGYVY
Sequence of ETV5 (P41161 whole entry): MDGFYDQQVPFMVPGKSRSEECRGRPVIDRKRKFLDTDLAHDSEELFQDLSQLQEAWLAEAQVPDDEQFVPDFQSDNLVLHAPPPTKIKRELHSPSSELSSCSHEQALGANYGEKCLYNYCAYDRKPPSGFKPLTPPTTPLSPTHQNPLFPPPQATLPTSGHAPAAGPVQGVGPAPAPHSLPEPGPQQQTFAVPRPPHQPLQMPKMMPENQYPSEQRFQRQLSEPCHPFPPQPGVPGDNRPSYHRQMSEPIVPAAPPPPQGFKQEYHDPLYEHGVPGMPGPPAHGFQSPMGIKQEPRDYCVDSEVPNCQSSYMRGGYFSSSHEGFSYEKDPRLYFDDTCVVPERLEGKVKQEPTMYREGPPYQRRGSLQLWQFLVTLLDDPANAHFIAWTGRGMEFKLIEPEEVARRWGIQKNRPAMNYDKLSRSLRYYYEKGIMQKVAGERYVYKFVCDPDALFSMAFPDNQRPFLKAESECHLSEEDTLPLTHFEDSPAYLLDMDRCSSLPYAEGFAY
Sequence of ETV6 (P41212 whole entry): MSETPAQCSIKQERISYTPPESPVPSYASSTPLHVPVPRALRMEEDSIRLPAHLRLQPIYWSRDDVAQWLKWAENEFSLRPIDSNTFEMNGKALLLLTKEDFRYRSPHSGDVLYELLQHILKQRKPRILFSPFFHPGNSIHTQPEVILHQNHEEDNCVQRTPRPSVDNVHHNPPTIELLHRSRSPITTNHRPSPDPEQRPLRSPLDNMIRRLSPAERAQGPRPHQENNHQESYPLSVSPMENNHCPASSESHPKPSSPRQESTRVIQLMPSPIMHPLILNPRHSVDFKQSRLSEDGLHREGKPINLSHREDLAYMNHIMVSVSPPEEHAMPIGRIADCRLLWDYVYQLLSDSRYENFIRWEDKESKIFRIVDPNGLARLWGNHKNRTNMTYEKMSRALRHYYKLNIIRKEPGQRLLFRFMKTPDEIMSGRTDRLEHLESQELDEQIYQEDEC

Consider GTTGTT, for which the binding signal is 1.17 fold enrichment (6-mer frequency, TF over GST control) with FLI1; 1.12 fold enrichment (6-mer frequency, TF over GST control) with ELK1; 1.04 fold enrichment (6-mer frequency, TF over GST control) with GABPA; 1.02 fold enrichment (6-mer frequency, TF over GST control) with ERG; 1.09 fold enrichment (6-mer frequency, TF over GST control) with ELF1; 1.12 fold enrichment (6-mer frequency, TF over GST control) with EHF. The binding signal in the test with SPI1 is 1.09 fold enrichment (6-mer frequency, TF over GST control); in the test with SPIB it was 1.22 fold enrichment (6-mer frequency, TF over GST control); with ELK3, 1.1 fold enrichment (6-mer frequency, TF over GST control); with FEV, 1.1 fold enrichment (6-mer frequency, TF over GST control); with ETV5, 1.02 fold enrichment (6-mer frequency, TF over GST control); with ELF4, 1.04 fold enrichment (6-mer frequency, TF over GST control). The binding signal in the test with ETV1 is 1.14 fold enrichment (6-mer frequency, TF over GST control); with ERF, 1.06 fold enrichment (6-mer frequency, TF over GST control); with ETV3L, 1.14 fold enrichment (6-mer frequency, TF over GST control); in the test with ETS2, 1.06 fold enrichment (6-mer frequency, TF over GST control); with ELF5, 1.19 fold enrichment (6-mer frequency, TF over GST control); with ETV3, 1.11 fold enrichment (6-mer frequency, TF over GST control). Moreover, the binding signal in the test with ETV6 is 1.09 fold enrichment (6-mer frequency, TF over GST control).
